Measured values taken from PubChem BioAssay (NCI).
The panel holds about 83,000 compounds, 20% with a hit somewhere; the sample as a whole holds those more often.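 For each line, cells grew in 96-well plates with the test compound present at a single concentration for 48 hours.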 A number with no mark means an inactive call. The source made the active and inactive calls. Rule for the calls: active = growth percent below 10; inactive = the rest.

test system: TK-10 renal; assay: NCI-60 one-dose screen, 48 h (100 = growth as untreated, 0 = no growth, -100 = all killed); settings: 10 µM unless noted

Row | SMILES | growth
1 | NC(=O)c1c(NC(=O)c2ccc(Cl)cc2)sc2c1CCC(=O)C2 | 85.2%
2 | Nc1c(C(=O)Nc2cccc3ncccc23)sc2nc3c(cc12)C(=O)CCC3 | 76.8%
3 | CCOC(=O)c1cn2ncnc(Oc3ccc(NC(=O)NC4CC4)c(F)c3)c2c1C | 119%
4 | CCOC(=O)c1c2c(n3c1NCC3)-c1ccccc1C2=O | 96.4%
5 | CCCC(O)Cn1ncc(C(=O)OCC)c1NC(=O)NCc1cccc(F)c1 (configuration not stated) | 87.5%
6 | O=C(CCC(=O)c1nc2ncccc2[nH]1)NN1C(=O)CSC1c1ccc(Cl)cc1 (configuration not stated) | 126%
7 | COc1ccc2nc(Cl)c(/C=C/C(=O)c3ccc(NC(=O)CSc4nnc(-c5ccc(Cl)c(Cl)c5)n4-c4ccccc4)cc3)cc2c1 | 100%
8 | CS(=O)(=O)Nc1cncc(-c2ccc3ncnc(Nc4ccc(F)c(Cl)c4)c3c2)c1 | -2.22% (active)
9 | Cc1ccc(-c2nc(C#N)c(S(=O)(=O)NCCO)o2)cc1 | 65.7%
10 | O=C1OCC2=C1C(c1cccc(C(F)(F)F)c1)c1cc3c(cc1N2CCO)OCO3 (configuration not stated) | 60.8%
11 | Cc1[nH]c(C(=O)Nc2cccc(OC3CCNCC3)c2)c(Cl)c1Cl | 123%
12 | CCN1C(=S)N(CC)C2C1NC(=S)N2/N=C/C=C/c1ccccc1OC (configuration not stated) | 71.4%
13 | COc1cc(-c2nc3occn3c2-c2ccnc(NCCCNS(=O)(=O)c3ccccc3)n2)ccc1F | 49.5%
14 | O=C(O)c1cccc(N/C=C/C(=O)c2cc3cc(Br)ccc3oc2=O)c1 | 119%
15 | COc1ccc(C2C(C#N)=C(N)Oc3c2sc2c(Br)cccc32)cc1 (configuration not stated) | 50.2%
16 | CCNc1nc(-c2ccc(F)cc2)c(C#N)c(=O)n1C | 34%
17 | CC12CCC(/C(=C/NNc3ccc([N+](=O)[O-])cc3[N+](=O)[O-])C1=O)C2(C)C (configuration not stated) | 96.8%
18 | S=c1[nH]c2cc(Cl)ccc2o1 | 94.6%
19 | COc1cc2c3c(c1O)-c1ccccc1[C@@H]1OC(=O)N(CC2)[C@H]31 | 104%

Row | SMILES | growth
20 | CC(C)CSc1oc(-c2ccccc2)nc1S(=O)(=O)c1ccccc1 | 65.6%
21 | C#CCOc1cccc(-c2ncc3cc(NC(=O)CCl)ccc3n2)c1 | 78.9%
22 | Cn1c(=O)c2c(nc(NC3=NS(=O)(=O)c4ccccc43)n2Cc2ccccc2)n(C)c1=O | 143%
23 | COc1cc2c(c(OC)c1OC)C(=O)CC(c1cccc(NC(=O)c3ccccc3Br)c1)O2 (configuration not stated) | 97.1%
24 | CC(C)(CO)N(CCO)CCO | 95.5%
25 | CC(=O)c1c(Nc2ccc(F)c(F)c2F)[nH]c2c(F)cc(F)cc2c1=O | 12.7%
26 | C#CCOc1ccc2ncnc(Nc3cccc(NC(=O)CCl)c3)c2c1 | 73.4%
27 | CCn1cc(C2=C(c3cn(C)c4ncccc34)C(=O)NC2=O)c2cccnc21 | 69.4%
28 | NNC(=S)N/N=C/c1ccccn1 | 46.9%
29 | Cc1ccc2nc(Cl)c(Cn3nnnc3SCc3ccccc3)cc2c1 | 97.9%
30 | Clc1nn2c(Cn3cnc4c(NCc5ccccc5)ncnc43)nnc2c2ccccc12 | 40.5%
31 | CN(C)c1ccc(/C=C2/C=C(c3ccccc3)OC2=O)cc1 | 110%
32 | O=C(CN1C(=O)NC2NC(=O)NC21)N/N=C/c1ccc(Cl)cc1Cl (configuration not stated) | 101%
33 | COc1cccc(Nc2ccnc3[nH]c4ccc([N+](=O)[O-])cc4c23)c1 | 66.6%
34 | COc1ccc(C/C(C)=C(/c2ccc(OCCN3CCCCCC3)cc2)c2ccc(OC(=O)NCc3ccccc3)cc2)cc1 | 87.8%
35 | O=C(O)C1CN(c2cccc(Cl)c2)N(c2cccc(Cl)c2)C1=O (configuration not stated) | 105%
36 | CN(C)c1ccc(/C=C/C(=O)c2ccc(Nc3nc(Nc4ccc(F)cc4)nc(Nc4ccc(Cl)cc4)n3)cc2)cc1 | 97.9%
37 | COC(=O)c1nc(-c2ccccc2)oc1S(=O)(=O)N1CCC(C(N)=O)CC1 | 23.2%

test system: ACHN renal; assay: as above; settings: 10 µM unless noted

Row | SMILES | growth
38 | NC(=O)c1c(NC(=O)c2ccc(Cl)cc2)sc2c1CCC(=O)C2 | 45.6%
39 | Nc1c(C(=O)Nc2cccc3ncccc23)sc2nc3c(cc12)C(=O)CCC3 | 52%
40 | CCOC(=O)c1cn2ncnc(Oc3ccc(NC(=O)NC4CC4)c(F)c3)c2c1C | 93.5%
41 | CCOC(=O)c1c2c(n3c1NCC3)-c1ccccc1C2=O | 97.3%
42 | CCCC(O)Cn1ncc(C(=O)OCC)c1NC(=O)NCc1cccc(F)c1 (configuration not stated) | 96.6%
43 | O=C(CCC(=O)c1nc2ncccc2[nH]1)NN1C(=O)CSC1c1ccc(Cl)cc1 (configuration not stated) | 97.4%
44 | COc1ccc2nc(Cl)c(/C=C/C(=O)c3ccc(NC(=O)CSc4nnc(-c5ccc(Cl)c(Cl)c5)n4-c4ccccc4)cc3)cc2c1 | 103%
45 | CS(=O)(=O)Nc1cncc(-c2ccc3ncnc(Nc4ccc(F)c(Cl)c4)c3c2)c1 | 32.3%
46 | Cc1ccc(-c2nc(C#N)c(S(=O)(=O)NCCO)o2)cc1 | 67.7%
47 | O=C1OCC2=C1C(c1cccc(C(F)(F)F)c1)c1cc3c(cc1N2CCO)OCO3 (configuration not stated) | 42.8%
48 | Cc1[nH]c(C(=O)Nc2cccc(OC3CCNCC3)c2)c(Cl)c1Cl | 62.8%
49 | O=C1/C(=C/c2ccc(Br)cc2)COc2ccc(O)c(O)c21 | -84.2% (active)
50 | CCN1C(=S)N(CC)C2C1NC(=S)N2/N=C/C=C/c1ccccc1OC (configuration not stated) | 33.7%
51 | COc1cc(-c2nc3occn3c2-c2ccnc(NCCCNS(=O)(=O)c3ccccc3)n2)ccc1F | 37.3%
52 | O=C(O)c1cccc(N/C=C/C(=O)c2cc3cc(Br)ccc3oc2=O)c1 | 102%
53 | N#Cc1c(Nc2ccc(F)cc2)n[nH]c1-c1cccs1 | 88.4%
54 | COc1ccc(C2C(C#N)=C(N)Oc3c2sc2c(Br)cccc32)cc1 (configuration not stated) | 54%
55 | CCNc1nc(-c2ccc(F)cc2)c(C#N)c(=O)n1C | 52.5%
56 | CC12CCC(/C(=C/NNc3ccc([N+](=O)[O-])cc3[N+](=O)[O-])C1=O)C2(C)C (configuration not stated) | 34.3%
57 | S=c1[nH]c2cc(Cl)ccc2o1 | 98.7%

Row | SMILES | growth
58 | COc1cc2c3c(c1O)-c1ccccc1[C@@H]1OC(=O)N(CC2)[C@H]31 | 106%
59 | CC(C)CSc1oc(-c2ccccc2)nc1S(=O)(=O)c1ccccc1 | 89.9%
60 | C#CCOc1cccc(-c2ncc3cc(NC(=O)CCl)ccc3n2)c1 | -87.2% (active)
61 | Cn1c(=O)c2c(nc(NC3=NS(=O)(=O)c4ccccc43)n2Cc2ccccc2)n(C)c1=O | 97.5%
62 | COc1cc2c(c(OC)c1OC)C(=O)CC(c1cccc(NC(=O)c3ccccc3Br)c1)O2 (configuration not stated) | 93%
63 | CC(C)(CO)N(CCO)CCO | 97.1%
64 | CC(=O)c1c(Nc2ccc(F)c(F)c2F)[nH]c2c(F)cc(F)cc2c1=O | 0.167% (active)
65 | C#CCOc1ccc2ncnc(Nc3cccc(NC(=O)CCl)c3)c2c1 | 65.8%
66 | COc1ccc(/C=C/C(=O)c2ccc(NC(=O)CSc3nnc(-c4cc(-c5ccccc5)nc5ccccc45)n3-c3ccccc3)cc2)cc1 | 95.7%
67 | CCn1cc(C2=C(c3cn(C)c4ncccc34)C(=O)NC2=O)c2cccnc21 | 74.7%
68 | NNC(=S)N/N=C/c1ccccn1 | 17%
69 | Cc1ccc2nc(Cl)c(Cn3nnnc3SCc3ccccc3)cc2c1 | 91.8%
70 | Clc1nn2c(Cn3cnc4c(NCc5ccccc5)ncnc43)nnc2c2ccccc12 | 16.8%
71 | CN(C)c1ccc(/C=C2/C=C(c3ccccc3)OC2=O)cc1 | 97.1%
72 | O=C(CN1C(=O)NC2NC(=O)NC21)N/N=C/c1ccc(Cl)cc1Cl (configuration not stated) | 105%
73 | COc1cccc(Nc2ccnc3[nH]c4ccc([N+](=O)[O-])cc4c23)c1 | 45.2%
74 | COc1ccc(C/C(C)=C(/c2ccc(OCCN3CCCCCC3)cc2)c2ccc(OC(=O)NCc3ccccc3)cc2)cc1 | 101%
75 | O=C(O)C1CN(c2cccc(Cl)c2)N(c2cccc(Cl)c2)C1=O (configuration not stated) | 95.6%
76 | CN(C)c1ccc(/C=C/C(=O)c2ccc(Nc3nc(Nc4ccc(F)cc4)nc(Nc4ccc(Cl)cc4)n3)cc2)cc1 | 75.3%
77 | COC(=O)c1nc(-c2ccccc2)oc1S(=O)(=O)N1CCC(C(N)=O)CC1 | 39.6%
